Laboratory results taken from PubChem BioAssay (NCATS).
Several values for one entry are separate records, joined by “and”; a condition that tells them apart may be missing. Equal entries are not always repeated. Results filed as inconclusive are left out. Some structures have more than one record in an assay (separate samples or runs), and their calls can disagree. Activity calls are given as the source filed them. Calls follow the shape of the dose curve; as a rule, active = well fitted inhibition curve with a large enough effect; inconclusive = small, poorly fitted or top-dose-only effect; inactive = flat fitted curve, though single readings scatter.

Legend:
CRL-7250 = normal cell line; experiment: Cytotoxic Profiling of Annotated Libraries Using Quantitative High-Throughput Screening (AID 1296008); conditions: Five cell lines viability, CellTiter-Glo ATP luminescence, 48-72 h; max response: stronger effect = lower value; also: potency is read from the fitted curve at half-maximal effect; as to max response: % is scaled to controls: 0 for no effect and ±100 for the full control effect
Procedure, shortened: (§1)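 Cytotoxicity was measured as CellTiter-Glo ATP luminescence, read after 10 min at room temperature. Compound treatment of the cells lasted 48 or 72 hr at 37 degrees Celsius in a qHTS format.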

HEK293 = experiment: as above; conditions: Five cell lines viability, CellTiter-Glo ATP luminescence, 48-72 h; max response: stronger effect = lower value
Procedure, shortened: as §1

KB-3-1 = experiment: as above; conditions: Five cell lines viability, CellTiter-Glo ATP luminescence, 48-72 h; max response: stronger effect = lower value
Procedure, shortened: as §1

NIH3T3 [1] = experiment: as above; conditions: Five cell lines viability, CellTiter-Glo ATP luminescence, 48-72 h; max response: stronger effect = lower value
Procedure, shortened: as §1

MCC-13 = experiment: qHTS assay to identify novel small-molecules to repurpose for Merkel cell carcinoma treatment (AID 1296009); conditions: MCC and control cell lines, CellTiter-Glo viability, 72 h; series mostly up to 46 µM
Procedure, shortened: (§2)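 Cell viability measured by CellTiter-Glo following 72 hr compound treatment at 37 degree celsius, with NPC and MIPE libraries tested in 8- and 11-point concentration series.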

MCC-26 = experiment: as above; conditions: MCC and control cell lines, CellTiter-Glo viability, 72 h; series mostly up to 46 µM
Procedure, shortened: as §2

MKL-1 = experiment: as above; conditions: MCC and control cell lines, CellTiter-Glo viability, 72 h; series mostly up to 46 µM
Procedure, shortened: as §2

MKL-2 = experiment: as above; conditions: MCC and control cell lines, CellTiter-Glo viability, 72 h; series mostly up to 46 µM
Procedure, shortened: as §2

UISO = experiment: as above; conditions: MCC and control cell lines, CellTiter-Glo viability, 72 h; series mostly up to 46 µM
Procedure, shortened: as §2

PC26 = experiment: qHTS profiling for inhibitors of Plasmodium falciparum proliferation (AID 504749); also: potency is read from the fitted curve at half-maximal effect; conditions: P. falciparum in erythrocytes, SYBR Green DNA, 72 h; series mostly up to 28.7 µM
Procedure, shortened: (§3)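 In a 72 h erythrocytic culture (37 C, humidified, 5% CO2) at 2.5% hematocrit and 0.3% starting parasitemia, compounds were tested; SYBR Green I in detergent lysis buffer stained parasite DNA overnight.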

PC49 = experiment: as above; conditions: P. falciparum in erythrocytes, SYBR Green DNA, 72 h; series mostly up to 28.7 µM
Procedure, shortened: as §3

SC27B = experiment: as above; conditions: P. falciparum in erythrocytes, SYBR Green DNA, 72 h; series mostly up to 28.7 µM
Procedure, shortened: as §3

TAB109 = experiment: as above; conditions: P. falciparum in erythrocytes, SYBR Green DNA, 72 h; series mostly up to 28.7 µM
Procedure, shortened: as §3

TAB113 = experiment: as above; conditions: P. falciparum in erythrocytes, SYBR Green DNA, 72 h; series mostly up to 28.7 µM
Procedure, shortened: as §3

TAB165 = experiment: as above; conditions: P. falciparum in erythrocytes, SYBR Green DNA, 72 h; series mostly up to 28.7 µM
Procedure, shortened: as §3

HaCat [2] = experiment: Cytotoxic Profiling of Annotated Libraries Using Quantitative High-Throughput Screening (AID 1296008); conditions: Five cell lines viability, CellTiter-Glo ATP luminescence, 48-72 h; max response: stronger effect = lower value; also: potency is read from the fitted curve at half-maximal effect; as to max response: % is scaled to controls: 0 for no effect and ±100 for the full control effect
Procedure, shortened: as §1

HACAT [3] = experiment: qHTS assay to identify novel small-molecules to repurpose for Merkel cell carcinoma treatment (AID 1296009); conditions: MCC and control cell lines, CellTiter-Glo viability, 72 h; at 44.8 µM (top of the series) unless noted
Procedure, shortened: as §2

NIH3T3 [4] = experiment: as above; conditions: MCC and control cell lines, CellTiter-Glo viability, 72 h; at 44.8 µM (top of the series) unless noted
Procedure, shortened: as §2

W2 = experiment: qHTS profiling for inhibitors of Plasmodium falciparum proliferation (AID 504749); also: potency is read from the fitted curve at half-maximal effect; conditions: P. falciparum in erythrocytes, SYBR Green DNA, 72 h; series mostly up to 28.7 µM
Procedure, shortened: as §3

HEK293T = experiment: qHTS assay to identify novel small-molecules to repurpose for Merkel cell carcinoma treatment (AID 1296009); conditions: MCC and control cell lines, CellTiter-Glo viability, 72 h; at 44.8 µM (top of the series)
Procedure, shortened: as §2
Also: nearly all actives have a fitted effect of over 60% in size.

Cc1ccnc(NS(=O)(=O)c2ccc(NC(=O)Nc3ccc(S(=O)(=O)Nc4nccc(C)n4)cc3)cc2)n1
active: Potency (CRL-7250) 0.372 µM | Potency (HEK293) 0.418 µM | Potency (KB-3-1) 2.35 µM | Potency (NIH3T3 [1]) 2.09 µM
inactive: max response (CRL-7250) -2.52% | max response (HEK293) -3.29% | outcome (KB-3-1) | max response (NIH3T3 [1]) -7.88% | Potency (MCC-13) | Potency (MCC-26) | Potency (MKL-1) | Potency (MKL-2) | Potency (UISO)

CNC[C@H](O)c1cccc(O)c1
inactive: Potency (PC26) | Potency (PC49) | Potency (SC27B) | Potency (TAB109) | Potency (TAB113) | Potency (TAB165) | max response (CRL-7250) -1.79% and -10.1% | max response (HEK293) 1.65% and -9.71% | max response (HaCat [2]) -21.3% | outcome (HaCat [2]) | max response (KB-3-1) 3.69% | outcome (KB-3-1) | max response (NIH3T3 [1]) 3.51% | outcome (NIH3T3 [1]) | outcome (HACAT [3]) | Potency (MCC-13) | Potency (MCC-26) | Potency (MKL-1) | Potency (MKL-2) | outcome (NIH3T3 [4]) | Potency (UISO)

O=C(Nc1ccc(F)c(C(F)(F)F)c1)Nc1nnc(-c2ccncc2)s1
inactive: max response (CRL-7250) 2.14% | max response (HEK293) -22.6% and -26.4% | max response (HaCat [2]) 2.71% | outcome (HaCat [2]) | max response (KB-3-1) -7.12% and -14.7% | max response (NIH3T3 [1]) -1.83% | outcome (NIH3T3 [1]) | outcome (HACAT [3]) | Potency (MCC-13) | Potency (MCC-26) | Potency (MKL-1) | Potency (MKL-2) | outcome (NIH3T3 [4]) | Potency (UISO)

NS(=O)(=O)c1cc2c(cc1Cl)NC=NS2(=O)=O
inactive: Potency (PC26) | Potency (PC49) | Potency (SC27B) | Potency (TAB109) | Potency (TAB113) | Potency (W2) | max response (CRL-7250) -0.778% and -4.67% | max response (HEK293) -4.01% and 0.386% | max response (HaCat [2]) -11.6% | outcome (HaCat [2]) | max response (KB-3-1) -5.96% | outcome (KB-3-1) | max response (NIH3T3 [1]) 3.94% | outcome (NIH3T3 [1]) | outcome (HACAT [3]) | Potency (MCC-13) | Potency (MCC-26) | Potency (MKL-1) | Potency (MKL-2) | outcome (NIH3T3 [4]) | Potency (UISO)

NC(=O)c1cnccn1
inactive: Potency (PC26) | Potency (PC49) | Potency (SC27B) | Potency (TAB109) | Potency (TAB113) | Potency (TAB165) | Potency (W2) | max response (CRL-7250) 3.02% and 1.22% | max response (HEK293) -0.963% | outcome (HEK293) | max response (HaCat [2]) -6.4% | outcome (HaCat [2]) | max response (KB-3-1) -14% | outcome (KB-3-1) | max response (NIH3T3 [1]) 3.86% and 2.38% | outcome (HACAT [3]) | outcome (HEK293T) | Potency (MCC-13) | Potency (MCC-26) | Potency (MKL-1) | Potency (MKL-2) | Potency (UISO)

COc1ccc([C@@H]2CC(=O)c3c(O)cc(O[C@@H]4O[C@H](CO[C@@H]5O[C@@H](C)[C@H](O)[C@@H](O)[C@@H]5O)[C@@H](O)[C@H](O)[C@@H]4O)cc3O2)cc1O
inactive: max response (CRL-7250) -5.3% | outcome (CRL-7250) | outcome (HEK293) | max response (HaCat [2]) -2.14% and 4.84% | max response (KB-3-1) 2.27% | outcome (KB-3-1) | max response (NIH3T3 [1]) 2.09% | outcome (NIH3T3 [1]) | outcome (HEK293T) | Potency (MCC-13) | Potency (MCC-26) | Potency (MKL-1) | Potency (MKL-2) | outcome (NIH3T3 [4]) | Potency (UISO)

O=NN(CCCl)C(=O)NCCCl
inactive: Potency (PC26) | Potency (PC49) | Potency (SC27B) | Potency (TAB109) | Potency (TAB113) | Potency (TAB165) | max response (CRL-7250) -1.64% | outcome (CRL-7250) | outcome (HEK293) inactive; activator | max response (KB-3-1) 10.2% and 5.9% | max response (NIH3T3 [1]) 3.76% and 1.65% | outcome (HACAT [3]) | outcome (HEK293T) inactive; activator | Potency (MCC-13) | Potency (MCC-26) | Potency (MKL-1) | Potency (MKL-2) | Potency (UISO)

C[C@H](NC(=O)Cc1cc(F)cc(F)c1)C(=O)N[C@@H]1C(=O)N(C)c2ccccc2-c2ccccc21
inactive: outcome (CRL-7250) | max response (HEK293) -10.7% | max response (HaCat [2]) -1.56% | outcome (HaCat [2]) | max response (KB-3-1) 1.83% | outcome (KB-3-1) | max response (NIH3T3 [1]) -12.2% and -1.62% | outcome (HACAT [3]) | Potency (MCC-13) | Potency (MCC-26) | Potency (MKL-1) | Potency (UISO)

CC(c1cc2ccccc2s1)N(O)C(N)=O (configuration not stated)
inactive: Potency (PC49) | Potency (SC27B) | Potency (TAB109) | Potency (TAB113) | Potency (TAB165) | Potency (W2) | max response (CRL-7250) -2.06% | outcome (CRL-7250) | outcome (HEK293) | max response (HaCat [2]) -0.226% and -8.25% | max response (KB-3-1) 0.162% and -9.2% | max response (NIH3T3 [1]) 3.52% | outcome (NIH3T3 [1]) | outcome (HEK293T) | Potency (MCC-13) | Potency (MCC-26) | Potency (MKL-1) | Potency (MKL-2) | outcome (NIH3T3 [4]) | Potency (UISO)

CCOC(=O)C1=C[C@]2(CC)CCCN3CCc4c(n1c1ccccc41)[C@@H]32
inactive: max response (CRL-7250) 1.21% | outcome (CRL-7250) | max response (KB-3-1) 2.59% and -10.9% | max response (NIH3T3 [1]) -12.6% | Potency (MCC-13) | Potency (MCC-26) | Potency (MKL-1) | Potency (UISO)
active: Potency (PC26) 15.1 µM | Potency (SC27B) 12.6 µM | Potency (TAB109) 10 µM | Potency (TAB165) 12.6 µM

C[C@@H]1CN(Cc2ccc(F)cc2)[C@@H](C)CN1C(=O)c1cc2c(C(=O)C(=O)N(C)C)cn(C)c2cc1Cl
inactive: max response (CRL-7250) 4.08% | outcome (CRL-7250) | max response (HaCat [2]) -4.64% | outcome (HaCat [2]) | max response (KB-3-1) 6.97% and -3.16% | max response (NIH3T3 [1]) 1.1% | outcome (NIH3T3 [1]) | outcome (HACAT [3]) | Potency (MCC-13) | Potency (MCC-26) | Potency (MKL-1) | Potency (MKL-2) | outcome (NIH3T3 [4]) | Potency (UISO)
